For nine molecules, growth results are on record in PubChem BioAssay (NCI).

About 83,000 compounds went through this panel and 20% of them were active in at least one assay; those are over-represented in the sample as a whole.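 The endpoint reported here, percent growth, reads 100 for growth as untreated, 0 for no net growth and -100 for all cells dead.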 A number with no mark means an inactive call. Calls of active or inactive are those of the source. The calls were made as follows: active = growth percent below 10; inactive = the rest.

Among the test systems are HCT-15 colon; SNB-75 CNS; U251 CNS; PC-3 prostate; SK-MEL-5 melanoma; UACC-62 melanoma; LOX IMVI melanoma; SK-MEL-2 melanoma; EKVX NSCLC; SN12C renal; UO-31 renal; TK-10 renal; ACHN renal; CAKI-1 renal; A498 renal; CCRF-CEM leukemia; MOLT-4 leukemia; SNB-19 CNS; SK-MEL-28 melanoma.
Experiment in all cases: NCI-60 one-dose screen, 48 h (100 = growth as untreated, 0 = no growth, -100 = all killed)
Conditions in all cases: 10 µM unless noted

For the molecule `C=C(CN1CCN(c2cccc(C(F)(F)F)n2)CC1)c1ccc(C(=O)Nc2ccccc2N)cc1`, the growth was 12.9% with HCT-15 colon; 7.18% (active) with SNB-75 CNS; 23.1% in the assay with U251 CNS; 22.6% with PC-3 prostate; -62.2% (active) in the assay with SK-MEL-5 melanoma; 26.9% in the assay with UACC-62 melanoma. Besides, the growth in the assay with LOX IMVI melanoma is 8.1% (active); in the assay on SK-MEL-2 melanoma, -9.9% (active); in the assay with EKVX NSCLC it was 47.2%; in the assay with SN12C renal, 15.5%; in the assay with UO-31 renal, 12%; in the assay with TK-10 renal, 41.6%. The growth in the assay on ACHN renal was 34%; in the assay with CAKI-1 renal, 14.3%; with A498 renal, 35.6%; with CCRF-CEM leukemia it was -32.1% (active); in the assay on MOLT-4 leukemia it was -14.5% (active).
On to `C/C(=C(/c1ccc(O)cc1)c1ccc(OCCN(C)C)cc1)c1ccccc1`, for which the growth with HCT-15 colon is 73.9%; in the assay on SNB-75 CNS, 53.4%; in the assay with SNB-19 CNS, 96.1%; in the assay with U251 CNS, 70.5%; with PC-3 prostate it was 80.3%; in the assay on SK-MEL-5 melanoma, 75.1%. Also, the growth in the assay on UACC-62 melanoma was 36.8%; in the assay with LOX IMVI melanoma, 82.8%; in the assay on SK-MEL-28 melanoma, 45.3%; with SK-MEL-2 melanoma, 92.3%; with EKVX NSCLC, 83.6%; in the assay with SN12C renal, 84%. The growth in the assay on UO-31 renal is 65%; with TK-10 renal it was 81.5%; with ACHN renal, 89.2%; in the assay on CAKI-1 renal it was 84.9%; in the assay with A498 renal, 102%; in the assay on CCRF-CEM leukemia it was 94.3%. For the same molecule, in the assay on MOLT-4 leukemia, the growth was 32.8%.
Take `CN1Cc2c(cc(CN3CCCCC3)n2C)C(c2ccc(Br)cc2)C1` (stereo not drawn): the growth with HCT-15 colon is 67.7%; with SNB-75 CNS, 70.3%; in the assay on U251 CNS it was 86.4%; with PC-3 prostate, 82.9%; in the assay with SK-MEL-5 melanoma it was 61.2%; in the assay with UACC-62 melanoma, -16.1% (active). For the same molecule, the growth in the assay on LOX IMVI melanoma was 68.2%; in the assay on SK-MEL-28 melanoma, 54.3%; in the assay on SK-MEL-2 melanoma, 114%; in the assay on SN12C renal it was 84.8%; in the assay with TK-10 renal it was 92.3%; in the assay on ACHN renal, 98.1%. Besides, the growth was 83.7% in the assay on CAKI-1 renal, 98.1% in the assay with A498 renal, 88.2% in the assay with CCRF-CEM leukemia and 92.5% with MOLT-4 leukemia.
Take `CCOC(=O)C(Cc1cc(I)c(O)c(I)c1)NC(=O)c1ccccc1` (stereo not drawn): the growth with HCT-15 colon is 98.6%; in the assay on SNB-75 CNS, 94.5%; with SNB-19 CNS it was 99.3%; with U251 CNS it was 33.6%; with PC-3 prostate it was 99.1%; in the assay with SK-MEL-5 melanoma it was 100%. Further, the growth in the assay with UACC-62 melanoma was 92.2%; with SK-MEL-28 melanoma it was 101%; with SK-MEL-2 melanoma, 97.6%; in the assay with EKVX NSCLC, 101%; in the assay on SN12C renal, 97.6%; in the assay with UO-31 renal, 92.2%. Moreover, the growth is 88.4% in the assay with TK-10 renal; 93.5% with ACHN renal; 95.7% with CAKI-1 renal; 78.7% in the assay with A498 renal; 95.3% in the assay on CCRF-CEM leukemia; 91.5% in the assay with MOLT-4 leukemia.
As to `COc1cc(-c2cc(-c3nc4ccc(Cl)cc4[nH]3)[nH]n2)cc(OC)c1OC`, the growth is 51.9% in the assay with HCT-15 colon; 68.4% in the assay on SNB-75 CNS; 85% in the assay with SNB-19 CNS; 69.7% with U251 CNS; 26.1% in the assay with PC-3 prostate; -5.65% (active) in the assay on SK-MEL-5 melanoma. The growth was 37.1% in the assay on UACC-62 melanoma; 34% in the assay on LOX IMVI melanoma; 60.1% in the assay on SK-MEL-28 melanoma; 55.8% in the assay on SK-MEL-2 melanoma; 68.3% with SN12C renal; 20.6% with UO-31 renal. In addition, the growth is 67.1% in the assay on TK-10 renal; 51.9% in the assay on ACHN renal; 35.1% in the assay on CAKI-1 renal; 39.2% in the assay with A498 renal; 7.12% (active) with CCRF-CEM leukemia; 4.79% (active) with MOLT-4 leukemia.
Consider `Nc1c(C(=O)Nc2ccccc2Cl)sc2nc3c(cc12)CCCCCC3`, for which the growth with HCT-15 colon is 25.8%; with SNB-75 CNS, -20.3% (active); in the assay with U251 CNS, 42%; in the assay with PC-3 prostate, 77.5%; with SK-MEL-5 melanoma, 32.6%; with LOX IMVI melanoma, 51%. Besides, the growth with SK-MEL-28 melanoma is 57.9%; in the assay on SK-MEL-2 melanoma, 46.2%; in the assay with UO-31 renal it was -8.93% (active); in the assay on TK-10 renal, 24.2%; in the assay on ACHN renal, 10.1%; with CAKI-1 renal, 57.7%. The growth is 50.1% with A498 renal, 25.5% with CCRF-CEM leukemia and 39.8% in the assay with MOLT-4 leukemia.
For `O=C1CCc2c(sc3[nH]c(=S)n(Cc4ccccc4)c(=O)c23)C1`, the growth in the assay on HCT-15 colon was 7.5% (active); in the assay on SNB-19 CNS, 11.8%; in the assay on U251 CNS, 8.09% (active); with PC-3 prostate, 13.9%; in the assay on SK-MEL-5 melanoma, -75.6% (active); with UACC-62 melanoma, 8.72% (active). The growth is 11.7% in the assay on LOX IMVI melanoma; 25% in the assay on SK-MEL-28 melanoma; -15.4% (active) in the assay with SK-MEL-2 melanoma; 13.9% with EKVX NSCLC; 7.15% (active) in the assay on SN12C renal; -4.69% (active) in the assay on UO-31 renal. Further, the growth in the assay with TK-10 renal was 29.6%; with ACHN renal it was 21.8%; in the assay with CAKI-1 renal it was 24.1%; in the assay with A498 renal, 57.6%; with CCRF-CEM leukemia, 4.68% (active); with MOLT-4 leukemia it was 28.8%.
Turning to `CCCCCCCCCCCCCC(=O)C(C)N` (stereo not drawn), the growth is 3.51% (active) in the assay on HCT-15 colon; 34.1% with SNB-75 CNS; 77.5% in the assay on SNB-19 CNS; 18.2% in the assay on U251 CNS; 3.08% (active) in the assay with PC-3 prostate; 90.3% in the assay on SK-MEL-5 melanoma. Besides, the growth was -71.1% (active) with UACC-62 melanoma; -79.6% (active) in the assay with LOX IMVI melanoma; 73.9% in the assay with SK-MEL-28 melanoma; 72.5% in the assay on SK-MEL-2 melanoma; 5.65% (active) in the assay on EKVX NSCLC; 5.02% (active) with SN12C renal. Moreover, the growth in the assay on UO-31 renal is 64.9%; in the assay on TK-10 renal, 48.5%; in the assay with ACHN renal, 39.2%; with CAKI-1 renal, 77.6%; in the assay with A498 renal, 11.3%; in the assay on CCRF-CEM leukemia, 60.2%. The growth in the assay on MOLT-4 leukemia is 46.8%.
Take `COc1cnc2c(c1)C(=O)c1c-2n(CCCN2CCCC2)c(=O)c2cc([N+](=O)[O-])ccc12`: the growth in the assay on HCT-15 colon was 20.3%; in the assay on SNB-75 CNS it was -3.27% (active); in the assay on SNB-19 CNS it was 19.8%; with U251 CNS it was -64.8% (active); in the assay with PC-3 prostate, 15.6%; with SK-MEL-5 melanoma it was -96.8% (active). Besides, the growth is -67.5% (active) with UACC-62 melanoma; -82.3% (active) in the assay with LOX IMVI melanoma; 29.3% with SK-MEL-28 melanoma; 13.8% in the assay on SK-MEL-2 melanoma; 8.36% (active) in the assay on SN12C renal; -96.3% (active) with UO-31 renal. Also, the growth in the assay with TK-10 renal was 13.2%; in the assay on ACHN renal it was -91.2% (active); in the assay on CAKI-1 renal, -13.6% (active); in the assay on A498 renal, -97.9% (active); with CCRF-CEM leukemia it was -16.1% (active); in the assay on MOLT-4 leukemia, 1.49% (active).
